Assay outcomes (PubChem)
In the library only some 0.8% were active in any assay of this set; here they are far more common.
Candida biofilm: kills Candida albicans biofilms. C. albicans biofilm + clotrimazole, Alamar Blue. actives 0.14% (n = 85,000). inhibition, % at 6 µM;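 active = inhibition above 20%; inactive = inhibition below 20%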;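 also: preformed 24 hr biofilms exposed to compound for 48 hr; 0% = biofilm without compound and 100% = blank killed by clotrimazole plus chlorhexidine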
FXIa mix inh: factor XIa (human) inhibition, mixture screen | actives 0.19% (n = 62,000) | AID 680 | inhibition, % at 5 µM | purified FXIa, fluorogenic substrate, pooled mixtures;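 also: each value is inhibition by a whole ten-compound pool holding the compound; 0% = enzyme with no mixture and 100% = wells lacking enzyme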
C1s block: blocks human complement C1s protease activity; mean inhibition % of two 10-compound mixtures (hits give high values), % at 5 µM (by protocol); P09871; actives 0.16% (n = 62,000); purified C1s, fluorogenic AMC substrate, pooled mixtures;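 active = inhibition above 20% in each of the two 10-compound mixture wells holding the compound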;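 also: 0% = enzyme wells lacking compound mixture and 100% = no-enzyme blank wells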
FXIIa mix inh: inhibitors of human coagulation factor XIIa, pooled mixtures. P00748. purified FXIIa, fluorogenic substrate. inhibition, % at 5 µM. actives 0.2% (n = 62,000);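 also: 0% = enzyme without compound and 100% = no enzyme blank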
BAP1 block: human BAP1 deubiquitinase inhibition; activity remaining (% of control), % at 20 µM; Q92560; recombinant BAP1, Ub-AMC hydrolysis fluorescence kinetic; hits give low values; actives 0.48% (n = 72,000); AID 436;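 active = activity remaining at or below 50% of control, provided the compound also passes the data quality filters; inactive = the rest, including low values that fail the filters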;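 also: 100% = DMSO wells rate and 0% = substrate alone blank rate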
Target sequence (Q92560 whole entry, looked up): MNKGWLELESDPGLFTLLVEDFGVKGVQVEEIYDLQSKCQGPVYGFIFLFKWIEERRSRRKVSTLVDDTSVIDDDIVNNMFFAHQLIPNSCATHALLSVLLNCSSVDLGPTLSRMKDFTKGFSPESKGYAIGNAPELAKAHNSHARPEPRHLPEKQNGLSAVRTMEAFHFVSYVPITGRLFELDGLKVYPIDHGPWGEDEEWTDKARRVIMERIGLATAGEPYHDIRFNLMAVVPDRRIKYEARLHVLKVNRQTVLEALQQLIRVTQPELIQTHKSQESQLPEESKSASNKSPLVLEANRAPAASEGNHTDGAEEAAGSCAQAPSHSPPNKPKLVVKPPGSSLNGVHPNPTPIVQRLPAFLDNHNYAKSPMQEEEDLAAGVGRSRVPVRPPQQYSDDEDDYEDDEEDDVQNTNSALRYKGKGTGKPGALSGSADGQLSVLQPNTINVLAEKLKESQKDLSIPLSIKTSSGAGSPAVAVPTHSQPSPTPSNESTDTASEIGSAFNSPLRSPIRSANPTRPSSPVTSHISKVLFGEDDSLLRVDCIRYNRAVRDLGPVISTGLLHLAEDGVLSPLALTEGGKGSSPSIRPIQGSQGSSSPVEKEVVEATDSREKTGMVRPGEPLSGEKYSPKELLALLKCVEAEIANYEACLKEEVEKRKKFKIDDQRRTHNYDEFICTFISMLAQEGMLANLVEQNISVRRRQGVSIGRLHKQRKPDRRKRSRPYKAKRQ
Cathepsin G inh: blocks human cathepsin G enzyme activity; P08311; purified enzyme, AMC-tetrapeptide fluorescence, pooled mixtures; inhibition, % at 5 µM (by protocol); actives 0.2% (n = 62,000);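 active = inhibition above 20% in each of the two mixture wells holding the compound; inactive = inhibition of 20% or less in either well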;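 also: 0% = enzyme control without mixture and 100% = blank lacking enzyme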
BAP1 inh conf: confirmation of human BAP1 enzyme inhibitors; shares compounds with BAP1 block; purified BAP1, Ub-ethyl ester hydrolysis, HPLC; hits give low values; % of control activity, % at 20 µM; actives 8% (n = 310); AID 753;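 active = percent of control activity at or below 60%; inconclusive = HPLC trace unusable from injection failure or solvent front hiding peaks; inactive = the rest, plus ubiquitin peak ratio over a set limit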
Numbers without * were called inactive; i = inactive; ? = inconclusive; . = no result given. Rule as the data show it, unless noted: active = inhibition above about 20% (passing the limit was not always enough); inactive = the rest.

SMILES | Candida biofilm | FXIa mix inh | C1s block | FXIIa mix inh | BAP1 block | Cathepsin G inh | BAP1 inh conf
CC(C)N=C(NC#N)SCc1ccc(Br)cc1 | 5 | . | . | . | . | . | .
CCC(=O)N1CCN(c2cc3c(cc2F)c(=O)c(C(=O)O)cn3CC)CC1 | 2 | 9 | -4 | -3 | 98 | 9 | .
O=c1[nH]c2ccc(Cl)cc2c(-c2ccccc2)c1N1CCN(c2ccccn2)CC1 | 4 | 2 | 1 | -2 | 14* | -2 | 109
N#Cc1c(NC(=O)COC(=O)C2CC3C=CC2C3)oc(-c2ccccc2)c1-c1ccccc1 (configuration not stated) | -3 | 4 | 8 | -19 | 28* | 7 | 42*
CCSc1sccc1C1C(C#N)=C(N)N(c2cccnc2)C2=C1C(=O)CCC2 (configuration not stated) | 6 | -4 | -5 | -19 | 47* | 8 | 114
CCOC(=O)c1c(NCC2CCCO2)c2ccccc2[nH]c1=O (configuration not stated) | 7 | . | . | . | . | . | .
CCOc1ccccc1N(CC(=O)O)S(=O)(=O)c1ccc(C)cc1 | 8 | 15 | 0 | 6 | 124 | 8 | .
Cc1ccc(NC(=O)c2cnc3scc(C)n3c2=O)c(C)c1 | 12 | -4 | 0 | 1 | 36* | 8 | i
Cc1cc(S(=O)(=O)N(Cc2ccccc2)Cc2ccc(N(C)C)cc2)ccc1-n1cnnn1 | 4 | 14 | -9 | 2 | . | 3 | .
CCc1ccc2[nH]c(=O)c(CN(Cc3ccccc3)Cc3nnnn3Cc3ccco3)cc2c1 | 7 | 15 | 0 | 2 | 40* | 8 | 110
Cc1ccc(-c2nnn(CC(=O)N(Cc3cccs3)C(C(=O)NC3CCCCC3)c3ccco3)n2)o1 (configuration not stated) | 2 | . | . | . | . | . | .
Cc1ccc(C)c(N2CCN(C(=O)CCCn3c(=S)[nH]c4cc5c(cc4c3=O)OCO5)CC2)c1 | 6 | 12 | 6 | 4 | 48* | 36 | 63
O=C(Nc1nc(-c2cccs2)cs1)c1ccc(S(=O)(=O)N2CCCCC2)cc1 | 13 | 8 | 15 | 4 | 41* | 8 | 89
CCc1ccc(N(C)S(=O)(=O)c2ccc3[nH]cc(C(=O)NCCN4CCOCC4)c(=O)c3c2)cc1 | 46* | . | . | . | . | . | .
N#CC(c1nc2ccccc2nc1N1CCCCC1)S(=O)(=O)c1ccc(Cl)cc1 (configuration not stated) | 2 | 2 | 6 | 1 | 48* | -1 | .
COc1cccc(C(c2sc3ncnn3c2O)N2CC(C)OC(C)C2)c1 (configuration not stated) | . | 0 | -18 | 11 | 100 | 6 | .
O=C(NCc1ccccc1)c1c[nH]c2ccc(S(=O)(=O)Nc3ccc4c(c3)OCCO4)cc2c1=O | -2 | 1 | -26 | 2 | 48* | -15 | ?
O=C(c1cc2sccc2n1Cc1ccc(F)cc1)N1CCCc2ccccc21 | 0 | . | . | . | . | . | .
CCOC(=O)c1cccc(NC(=O)c2ccccc2OCC)c1 | . | . | . | . | 180 | . | .
COc1ccc(C(=O)NCC(c2cccnc2)N2CCN(c3ccccc3OC)CC2)cc1OC (configuration not stated) | 24* | 3 | -3 | 0 | 93 | -1 | .
O=C(NCc1ccc2c(c1)OCO2)c1cccc(C(=O)NCc2ccc3c(c2)OCO3)c1 | 5 | 5 | -5 | 1 | 84 | 0 | .
COc1cccc(N2C(=O)N(c3ccccc3)C3CS(=O)(=O)CC32)c1 (configuration not stated) | . | 0 | -9 | 2 | 92 | -14 | .
Cc1c(N2C(=O)c3ccc(Br)cc3C2=O)c(=O)n(-c2ccccc2)n1C | -3 | . | . | . | . | . | .
Cc1ccc(-c2cc(C(F)(F)F)n3ncc(C(=O)NCc4ccco4)c3n2)cc1 | -5 | 0 | -6 | 5 | 40* | -4 | ?
COc1ccc(S(=O)(=O)Nc2ccccc2C(=O)NCc2ccco2)cc1 | 3 | 7 | -6 | 0 | 49* | 0 | 103
SMILES | Candida biofilm | FXIa mix inh | C1s block | FXIIa mix inh | BAP1 block | Cathepsin G inh | BAP1 inh conf
COc1ccc(OC)c(C(=O)CSc2nc3cccnc3n2C)c1 | 1 | -25 | -91 | 4 | . | -27 | .
COCC(=O)N(C)C1(c2nnnn2CCOC(=O)Nc2cccc3ccccc23)CCCC1 | -1 | 22 | -16 | 5 | 48* | -3 | 134
Fc1ccc(CSc2nnc(-c3cccs3)o2)cc1 | 6 | 6 | 8 | 11 | 94 | 3 | .
CCOC(=O)c1c(C)oc2c1cc(O)c1ccccc12 | 8 | 9 | 13 | -17 | 47* | 9 | 79
COC(=O)c1ccc(NC(=O)CSc2nnc(COc3ccc4c(c3)CCCC4)o2)cc1 | . | 0 | 2 | -2 | 30* | 9 | 82
CCC(=O)Nc1cc(-c2nn(C)c(=O)c3ccccc23)ccc1OC | . | 8 | -2 | 0 | 89 | -1 | .
Cc1ccc(N2CCCn3c2nc2c3c(=O)n(CCN3CCOCC3)c(=O)n2C)cc1 | 1 | -7 | -13 | 9 | 97 | -2 | .
Cc1nc2n(n1)C(c1ccccc1)C1=C(CC(c3ccco3)CC1=O)N2 (configuration not stated) | 5 | 7 | 6 | 3 | 44* | 9 | 116
CSC1=C(C#N)C2(CCCC2)C(C#N)=C(N)N1 | 5 | 6 | 14 | -2 | 31* | 10 | 77
CCN1C(=O)c2cccc3cccc1c23 | -4 | 0 | -6 | 6 | 137 | -2 | .
NC(=O)c1ccccc1N/C=C/C(=O)c1ccco1 | 4 | 7 | 9 | -1 | 45* | 11 | 89
CCCCc1ccc(Nc2nc(CCC)cc(=O)[nH]2)cc1 | 5 | 3 | -17 | -23 | 28* | 8 | 88
O=C(NCC1CCCO1)c1c(O)c2ccccc2[nH]c1=O (configuration not stated) | 2 | 6 | 15 | -6 | 49* | 12 | 106
NC(=O)c1ccccc1NC(=O)CN1CCOCC1 | 11 | 20* | 0 | 11 | 95 | 8 | .
CC1CCN(S(=O)(=O)c2ccc(NC(=O)Cn3nnc(-c4ccccc4F)n3)cc2)CC1 | 9 | 0 | -8 | -3 | 40* | -12 | 135
O=C(Oc1ccccc1)c1ccc(COC(=O)c2cnccn2)cc1 | -3 | 4 | -7 | 6 | 156 | 43 | .
Cc1ccc(NC(=O)CN(C)S(=O)(=O)c2cccc3cccnc23)cc1 | 23* | 5 | 11 | 0 | 99 | 9 | .
COc1ccc(/C(N)=N/OC(=O)c2cccc([N+](=O)[O-])c2)cc1OC | -1 | . | . | . | . | . | .
Cc1ccccc1CN(c1ccc(C(=O)Nc2ccccc2C(=O)N2CCCC2)cc1)S(C)(=O)=O | -1 | . | . | . | . | . | .
c1ccc(OCCOCCN2CCOCC2)cc1 | 63* | . | . | . | . | . | .
O=C(COc1ccc(S(=O)(=O)NC2CCCCC2)cc1)N1CCN(c2cccc(Cl)c2)CC1 | 4 | . | . | . | . | . | .
Cc1ccc2[nH]c(=O)c(CN(Cc3ccc4c(c3)OCO4)Cc3nnnn3Cc3ccco3)cc2c1 | 11 | -2 | 13 | 5 | 34* | 13 | 102
